The list is not random: actives were taken first. Their share in the collection is about 3.1%.
S16 viability: toxic to S16 Pmp22-F2sN Schwann cells. Potency, µM (doses to about 57.5 µM), without a hit: at the highest dose activity change, negative = cytotoxicity, usual class: cytotoxic. S16 Pmp22-F2sN Schwann cells viability, CellTiter-Glo, 24 h. AID 1508642. hit rate 0.48% among 43,000; further: potency means the concentration at half of the fitted maximal effect; on the % scale 0 is the no-effect control and ±100 the full control effect; nearly all actives have a fitted effect of over 65% in size
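Rat S16 Schwann reporter line, 24 h treatment with library compounds delivered at 23 nL per well. Cell viability by CellTiter-Glo luminescence.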
SKOV3 invasion: inhibitors of ovarian cancer cell adhesion and invasion in omental model. SKOV3ip1-GFP adhesion/invasion on 3D omental model, fluorescence. Potency, µM (highest dose often 45.8 µM), inactives show top-dose activity change, negative = inhibition, actives largely listed as inhibitors. hit rate 0.1% among 46,000;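 further: potency means the concentration at half of the fitted maximal effect; plate controls were DMSO wells for no effect and tomatine positive control wells for full effect; nearly all actives have a fitted effect of over 65% in size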
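A 3D layer of primary human omental fibroblasts, mesothelial cells, fibronectin and collagen I, grown 48 hr, received SKOV3ip1-GFP cells in serum-free medium plus compounds at 0.36-46 umol/L. After 2 hr RT and 16 hr 37 C, fixed adherent GFP cells were counted; normalized to DMSO and tomatine.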
PMP22 txn: PMP22 gene transcription modulation. S16 Pmp22-F2sN Schwann cells (luciferase reporters placed in the Pmp22 gene), FLuc/NLuc coincidence luminescence, 24 h. Potency, µM (top dose mostly 57.5 µM), inactives show at the highest dose activity change, negative = inhibition, hits mostly inhibitors. hit rate 2% among 43,000. AID 1508649; active means clear falling dose curves in both reporters; inconclusive means both reporters move, but less clearly or upward; inactive means either reporter flat; the % is the NLuc reporter signal; further: potency means the concentration at half of the fitted maximal effect; on the % scale 0 is the no-effect control and ±100 the full control effect
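Rat S16 Pmp22-F2sN cells, 500-1,000/well in phenol red-free DMEM + 10% FBS, compound-treated 24 h (37C, 5% CO2). Luminescence: FLuc read, Stop&Glo added, NLuc read.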
p53null 32C tox: kills p53 null cells at the permissive temperature; H1299-neo p53 null cells, ATP luminescence, 24 h, 32C; Potency, µM (series often up to 46.1 µM), inactives show at the highest dose activity change, negative = cytotoxicity, actives largely listed as cytotoxic; hit rate 0.62% among 55,000;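 further: potency means the concentration at half of the fitted maximal effect; 0% = DMSO only and -100% = full killing by 100 µM tamoxifen; nearly all actives have a fitted effect of over 55% in size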
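Luminescent ATP readout gave cell viability of p53-null H1299-neo cells after a 24 h compound exposure at the permissive 32C. Titrations ran up to 46 uM, and AC50s were fitted with the standard Hill equation.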
p53null 39C kill: p53 null cell cytotoxicity, nonpermissive temperature; H1299 p53-null (neo) cells, 39C, ATPlite viability, 24 h; hit rate 0.97% among 55,000; Potency, µM (doses to about 46.1 µM), for the others: at the top dose activity, negative = cell killing, usual class: cytotoxic;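 further: potency means the concentration at half of the fitted maximal effect; 0% = DMSO only and -100% = full killing by 100 µM tamoxifen; nearly all actives have a fitted effect of over 50% in size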
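Luminescent ATP signal reported cell survival after H1299 lines (neo, p53 null; or p53 A138V) received up to 46 uM compound and 24 hr incubation at 39C.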
pS6 MEF inh: mTORC1 pathway inhibition measured by phospho-rpS6 | AID 493208 | Potency, µM (titrated, usually from 38.3 µM), without a hit: at the highest dose activity change, negative = inhibition, usual class: inhibitors | Tsc2-/- p53-/- MEF, phospho-rpS6 immunofluorescence/PI, 24 h | hit rate 0.78% among 44,000;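 further: potency means the concentration at half of the fitted maximal effect; plate controls were DMSO for no effect and rapamycin for full effect; nearly all actives have a fitted effect of over 50% in size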
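Plate MEFs (Tsc2-/-, p53-/-, empty vector) in DMEM/10% FBS; after 24 h add compound, incubate 24 h at 37 degree Celsius; fix in PFA/TX-100, block, stain phospho-rpS6 and 10 uM PI; scan at 488 nm; report % positive cells.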
NLuc saturating: inhibits NanoLuc at saturating substrate, PMP22 counter-screen. shares compounds with PMP22 txn. Secreted NLuc enzyme (filtered S16 cell medium), Nano-Glo luminescence. Potency, µM (series often up to 57.5 µM), for the others: at the top dose activity change, negative = inhibition, usual class: inhibitors. hit rate 4% among 690. AID 1508638; further: potency means the concentration at half of the fitted maximal effect; on the % scale 0 is the no-effect control and ±100 the full control effect
NLuc Km ctr: counter-screen for PMP22 expression modulators: NanoLuc inhibition at Km. shares compounds with PMP22 txn. hit rate 5% among 690. secreted NLuc enzyme, coelenterazine luminescence, Km conditions. Potency, µM (highest dose often 57.5 µM), for inactives: top-dose activity change, negative = inhibition, actives largely listed as inhibitors; further: potency means the concentration at half of the fitted maximal effect; on the % scale 0 is the no-effect control and ±100 the full control effect
FLuc ctr PMP22: firefly luciferase enzyme inhibition artifact for PMP22 screen | Potency, µM (doses to about 57.5 µM), for inactives: top-dose activity, negative = inhibition, most hits filed as inhibitors | AID 1508640 | shares compounds with PMP22 txn | purified P. pyralis FLuc, luminescence, 10 min | 690 tested, under 10 active; further: % of control where 0% means no effect
Target sequence (P08659 whole entry, looked up): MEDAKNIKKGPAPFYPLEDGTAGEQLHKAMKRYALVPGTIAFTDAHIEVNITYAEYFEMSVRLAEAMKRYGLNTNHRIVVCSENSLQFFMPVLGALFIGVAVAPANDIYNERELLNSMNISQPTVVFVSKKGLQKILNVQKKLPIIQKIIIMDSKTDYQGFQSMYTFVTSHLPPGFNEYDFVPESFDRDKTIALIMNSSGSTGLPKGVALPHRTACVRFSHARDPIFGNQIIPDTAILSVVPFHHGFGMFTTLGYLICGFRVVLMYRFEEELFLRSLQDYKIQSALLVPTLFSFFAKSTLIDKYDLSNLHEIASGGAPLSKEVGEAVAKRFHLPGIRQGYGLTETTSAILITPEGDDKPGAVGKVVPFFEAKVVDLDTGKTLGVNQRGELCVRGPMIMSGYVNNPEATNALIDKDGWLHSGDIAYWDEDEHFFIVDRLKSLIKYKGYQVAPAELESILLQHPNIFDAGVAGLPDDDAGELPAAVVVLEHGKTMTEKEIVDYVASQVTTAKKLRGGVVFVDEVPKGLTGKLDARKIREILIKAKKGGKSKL
S16 viab conf: S16 Schwann cell cytotoxicity, confirmatory; Potency, µM (highest dose often 57.5 µM), without a hit: at the top dose activity change, negative = viability loss, actives largely listed as cytotoxic; S16 Schwann cells viability, CellTiter-Glo ATP luminescence, 24 h; AID 1508641; shares compounds with PMP22 txn; hit rate 7% among 690; further: potency means the concentration at half of the fitted maximal effect; on the % scale 0 is the no-effect control and ±100 the full control effect
PMP22 txn conf: PMP22 transcription modulation, confirmatory; AID 1508646; hit rate 22% among 690; shares compounds with PMP22 txn; Potency, µM (highest dose often 57.5 µM), for the others: at the highest dose activity change, negative = inhibition, most hits filed as inhibitors; S16 Schwann cells Pmp22-F2sN, dual luciferase, 24 h; active means clear falling dose curves in both reporters; inconclusive means both reporters move, but less clearly or upward; inactive means either reporter flat; the % is the FLuc reporter signal; further: potency means the concentration at half of the fitted maximal effect
PMP22 prot conf: confirmation of modulators of rat PMP22 protein expression | Potency, µM (doses to about 27.9 µM), for inactives: at the top dose activity change, negative = inhibition, hits mostly inhibitors | S16 Schwann cells Pmp22-HiBiT, luminescence, 48 h | 95 tested, under 10 active | shares compounds with PMP22 txn
Target sequence (P25094 whole entry, looked up): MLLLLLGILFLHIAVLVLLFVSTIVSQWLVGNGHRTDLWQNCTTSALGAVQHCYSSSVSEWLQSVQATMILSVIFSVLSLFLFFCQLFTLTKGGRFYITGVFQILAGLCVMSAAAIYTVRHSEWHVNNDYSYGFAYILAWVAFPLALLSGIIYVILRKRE
Numbers without * were called inactive; i = inactive; u = inconclusive; x = no result shown. Unless noted, the call rests on the fitted dose curve; in most records, active means well fitted curve in the direction sought with a large enough effect; inconclusive means small, poorly fitted or top-dose-only effect, or another doubt; inactive means no such curve, though single readings can be large; an effect the other way counts as inactive or inconclusive.

SMILES	S16 viability	SKOV3 invasion	PMP22 txn	p53null 32C tox	p53null 39C kill	pS6 MEF inh	others
Cc1c(Cl)cccc1NC(=O)c1oc2ccc(S(=O)(=O)N3CCC4(CC3)OCCO4)cc2c1C	u	-0.2%	13.9µM*	-0.5%	-0.4%	13.1µM*	NLuc saturating=-15.4%;NLuc Km ctr=-3.1%;FLuc ctr PMP22=-4.5%;S16 viab conf=-23.8%;PMP22 txn conf=u;PMP22 prot conf=15.2%
CCCCNC(=O)c1cc(-c2cccnc2)nc2ccc(S(=O)(=O)NCCCC)cc12	25.1µM*	-3.2%	u	-9.5%	-2.0%	u
CC(C)[C@]12O[C@@H]1[C@@H]1O[C@]13[C@]1(O[C@H]1C[C@@H]1C4=C(CC[C@@]13C)C(=O)OC4)[C@H]2O	x	-2.4%	x	x	x	x
COc1ccc2nc(N3CCN(C(=O)CS(=O)(=O)c4ccc(C)cc4)CC3)sc2c1	u	-0.6%	u	10µM*	84.7%	-6.6%
CCOc1ccc(N(C(C)C(=O)Nc2cc(Cl)ccc2OC)S(C)(=O)=O)cc1 (stereo not given)	u	u	u	11.5%	46.3%	7.36µM*
CC(=CCCC1=CCC(C2=CC(=O)OC2O)OC1O)CCC1=C(C)CCCC1(C)C (stereo not given)	x	-3.3%	x	x	x	x
CC1=C(O)C(=O)C=C2C1=CC=C1[C@@]2(C)CC[C@@]2(C)[C@@H]3C[C@](C)(C(=O)O)CC[C@]3(C)CC[C@]12C	x	4.18µM*	x	x	x	x
COc1ccc(NC(=O)CCc2nc(C3=CCN(Cc4cccc(Cl)c4)CC3)no2)cc1OC	-20.6%	i	-19.2%	2.6%	17.0%	0.0%
CCOC(=O)c1ccc(N2C(=O)c3n[nH]c(-c4cccs4)c3C2c2ccc(C(C)(C)C)cc2)cc1 (stereo not given)	-0.7%	8.3%	u	32.8%	u	-1.8%
C[C@@H]1[C@@H](C(=O)C[C@H]2O[C@@H]3O[C@]4(C)CC[C@@H]5[C@H](C)CC[C@@H]([C@H]2C)[C@@]35OO4)O[C@@H]2O[C@]3(C)CC[C@H]4[C@H](C)CC[C@@H]1[C@@]24OO3	x	2.8%	x	x	x	x
COc1ccc(NC(=O)CCn2cnc3onc(-c4ccc(F)cc4)c3c2=O)cc1OC	u	i	11.3µM*	18.1%	-0.2%	u
Cc1ccc2oc(=O)c(-c3nc4ccc(C)cc4[nH]3)cc2c1	-8.4%	-25.5%	-9.6%	-29.4%	20µM*	-9.0%
Cc1c(N)nc([C@H](CC(N)=O)NC[C@@H](N)C(N)=O)nc1C(=O)N[C@H](C(=O)N[C@@H](C)[C@H](O)[C@@H](C)C(=O)N[C@@H](C(=O)NCCc1nc(-c2nc(C(=O)NCCC[S+](C)C)cs2)cs1)[C@@H](C)O)C(O[C@H]1O[C@H](CO)[C@H](O)[C@@H](O)[C@@H]1O[C@H]1O[C@H](CO)[C@@H](O)[C@H](OC(N)=O)[C@H]1O)c1cnc[nH]1 (stereo not given in full)	x	-27.2%	x	x	x	x
CCCCNc1ccncc1S(=O)(=O)NC(=O)NC(C)C	x	x	x	-5.6%	12.8%	x
CC(C)(O)C=CC(=O)[C@](C)(O)[C@H]1[C@H](O)C[C@]2(C)[C@@H]3CC=C4[C@@H](C=C(O)C(=O)C4(C)C)[C@]3(C)C(=O)C[C@@]12C	x	1.05µM*	x	x	x	x
Cc1cccn2c(=O)cc(COc3cccc(NC(=O)COc4ccc(F)cc4)c3)nc12	u	1.1%	u	12.6µM*	12.6µM*	12.5%
COC[C@H]1OC(=O)c2coc3c2[C@@]1(C)C1=C(C3=O)[C@@H]2CC[C@H](O)[C@@]2(C)C[C@@H]1OC(C)=O	x	5.9%	x	x	x	x
CC1=C2C[C@@H]3[C@@H](CC=C4C[C@@H](O)CC[C@@]43C)[C@@H]2CC[C@]12O[C@H]1C[C@H](C)CN[C@H]1[C@H]2C	x	19.5%	x	x	x	x
COc1ccc(C(=O)Nc2ccc(Cl)cc2C(=O)c2ccccc2)c(OC)c1	22.3%	-3.6%	-15.6%	1.2%	19.7%	-17.5%
O=C(NCCSc1c(-c2ccc(F)cc2)[nH]c2ccccc12)c1ccc(S(=O)(=O)N2CCOCC2)cc1	u	u	u	10.1%	12.9%	14.7µM*
CCOC(=O)c1ccc(N2C(=O)c3n[nH]c(-c4cccs4)c3C2c2ccc(Cl)cc2Cl)cc1 (stereo not given)	u	i	u	u	17.8µM*	u
C[C@@H]1CC[C@H]2[C@@H](C)C(=O)O[C@@H]3O[C@@]4(C)CC[C@H]1[C@]32OO4	x	-4.4%	x	x	x	x
